From PubChem BioAssay
Only some compounds are listed: those with a hit (about 3.1% of all), similar ones and a draw of the others.
TexasRed fluor: Texas Red fluorescence interference in TRb-SRC2 counter-screen. TRb/SRC2 Texas Red total fluorescence interference. Potency, µM (top dose mostly 106 µM), without a hit: top-dose fluorescence change, negative = quenching. 280,000 compounds, 0.29% hits. AID 1479; active = well fitted curve in either direction with a large enough effect; inconclusive = small, poorly fitted or top-dose-only effect
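Flags fluorescent or light-absorbing compounds by total fluorescence, S + 2P, at 555 nm excitation and 632 nm emission. Mixture: 20 nM Texas Red SRC2 peptide, 0.6 uM human TRb LBD, 1 uM T3, 5% DMSO; compound exposure 5 h at ambient temperature.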
TRb SRC2 PPI: disrupts binding of human TR beta to SRC2; P10828; TRbeta-SRC2 peptide binding, fluorescence polarization; receptor liganded with 1 µM T3; Potency, µM (series often up to 106 µM), for the others: top-dose activity change, negative = inhibition, actives largely listed as inhibitors; 280,000 compounds, 0.065% hits; AID 1469;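 note: plate controls were bound peptide for no effect and peptide without receptor for full effect; nearly all actives have a fitted effect of over 50% in size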
Target sequence (P10828 whole entry, looked up): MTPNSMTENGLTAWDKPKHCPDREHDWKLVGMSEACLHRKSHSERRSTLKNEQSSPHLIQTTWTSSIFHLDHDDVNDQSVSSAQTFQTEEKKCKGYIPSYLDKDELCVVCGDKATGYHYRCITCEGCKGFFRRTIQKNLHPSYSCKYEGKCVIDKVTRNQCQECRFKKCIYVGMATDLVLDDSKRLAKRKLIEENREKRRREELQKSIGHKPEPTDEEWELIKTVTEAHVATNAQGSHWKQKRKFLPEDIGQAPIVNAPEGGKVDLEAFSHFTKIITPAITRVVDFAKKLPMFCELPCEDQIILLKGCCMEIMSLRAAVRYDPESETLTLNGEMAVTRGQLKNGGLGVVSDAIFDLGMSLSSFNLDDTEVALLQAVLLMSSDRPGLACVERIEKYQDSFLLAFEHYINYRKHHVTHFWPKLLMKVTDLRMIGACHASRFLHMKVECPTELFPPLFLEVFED
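TRb LBD 0.6 uM + Texas Red SRC2 peptide 20 nM, 1 uM T3, Tris buffer w/ 5% DMSO; compound pinned, 5 h RT; FP read ex 555/em 632; normalized to unbound and bound controls.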
Tau ThT inhib: tau fibrillization inhibition (ThT binding); P10636; recombinant tau K18 P301L, heparin-induced fibrillization, ThT fluorescence; Potency, µM (titrated, usually from 57.4 µM), inactives show top-dose activity, negative = inhibition, hits mostly inhibitors; 270,000 compounds, 2.1% hits; note: nearly all actives have a fitted effect of over 55% in size
Target sequence (P10636 561-689 P618L limits assumed): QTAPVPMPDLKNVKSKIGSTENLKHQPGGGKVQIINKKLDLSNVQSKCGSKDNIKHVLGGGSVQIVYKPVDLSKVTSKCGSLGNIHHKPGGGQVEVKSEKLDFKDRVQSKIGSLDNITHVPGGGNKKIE
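Aggregation was driven by heparin (20 uM final) acting on recombinant tau […] bearing P301L in 100 mM sodium acetate pH 7; fibrils were detected with Thioflavin T.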
Tau FP inhib: tau fibrillization inhibition (FP). P10636. K18 P301L tau heparin fibrillization, Alexa594 FP, 6 h. Potency, µM (doses to about 57.7 µM), without a hit: top-dose activity, negative = inhibition, most hits filed as inhibitors. 280,000 compounds, 0.39% hits. AID 1468; note: nearly all actives have a fitted effect of over 55% in size
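Quantitative HTS format: compounds meet 15 uM recombinant K18 P301L tau and Alexa 594-tau tracer in 100 mM sodium acetate pH 7; 20 uM heparin triggers fibrillization at 37 C over 6 hr; FP gives the signal.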
Tau fluor cs: counter-screen for tau fibril formation inhibitors; tau K18 P301L Alexa594 fluorescence, heparin fibrillization; AID 1463; 280,000 compounds, 0.93% hits; Potency, µM (doses to about 57.7 µM), for the others: at the highest dose activity change, negative = decrease; note: nearly all actives have a fitted effect of over 55% in size
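Human tau K18 P301L (15 uM unlabeled, 0.24 uM Alexa 594-labeled) in 100 mM sodium acetate pH 7 with 20 uM heparin, 6 hr at 37 C. ThT 30 uM added, 1 hr ambient; Alexa 594 FP and total fluorescence read at 555/632 nm.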
* hit, by the source's call; ? = inconclusive; . = no result shown; [ ] = dose if it differs, or a comment. Unless noted, calls come from the whole dose curve; as a rule, active = well fitted curve in the direction sought with a large enough effect; inconclusive = small, poorly fitted or top-dose-only effect, or another doubt; inactive = no such curve, though single readings can be large; an effect the other way counts as inactive or inconclusive. Unless noted, % is set by controls: 0 for no effect and ±100 for the full control effect; potency is the fitted concentration of half-maximal effect.

SMILES	TexasRed fluor	TRb SRC2 PPI	Tau ThT inhib	Tau FP inhib	Tau fluor cs
COc1ccc(N2CCC(CNC(=S)Nc3cccc(OC)c3)C2)cc1 (stereo unspecified)	2%	4%	?	13%	11µM*[quencher]
CCCCCCCCCCCCCCN	-5%[201 µM]	3%[201 µM]	.	.	.
Cc1ccc(CN(Cc2ccco2)C(=O)c2oc3ccc(C)cc3c2C)cc1	4%	0%	-13%	-6%	-13%
CC(OCc1ccccc1)C(NC(=O)OC(C)(C)C)C(=O)NC1COC2CC(n3cc(F)c(=O)[nH]c3=O)OC12 (stereo unspecified)	-1%	7%	.	.	.
CCOC(=O)c1cc2c(ccn2C)n1CC(=O)Nc1ccc(F)cc1	-10%	0%	28µM*	?	?
C/C(=N\Nc1nc2ccccc2s1)c1ccc2c(c1)OCO2	-3%[53 µM]	-1%[53 µM]	?	-1%	?
CCCC(C)C(=O)Nc1nc(C)c(-c2csc(Nc3ccc(Cl)cc3)n2)s1 (stereo unspecified)	8%	5%	?	11%	16µM*[quencher]
COc1ccc(-c2ccnc3c2c(=O)n(C)c(=O)n3C)cc1OC	3%	-5%	-7%	6%	2%
O=C(Nc1cccc(Cl)c1)Nc1csc([N+](=O)[O-])c1	-3%	-3%	16µM*	?	8.9µM*[quencher]
Cc1nn(CC(=O)N2CCN(c3ccc(Cl)cc3)CC2)c(=O)c2cccn12	-1%	3%	-11%	5%	-15%
O=c1n(CCO)c(=O)n(CCO)c(=O)n1CCO	-4%[201 µM]	0%[201 µM]	.	.	.
COc1ccc(OC)c(NC(=O)c2cnc(Nc3ccc(C)c(Cl)c3)c3ccccc23)c1	-2%	4%	2%	?	?
COCCCNC(=O)CCc1c(C)nc2nc(-c3cc(OC)cc(OC)c3)nn2c1C	-3%	-2%	-5%	-3%	-10%
COC(=O)C(CC(C)C)NS(=O)(=O)c1ccccc1Br (stereo unspecified)	-1%	2%	.	.	.
COc1cc(NS(C)(=O)=O)ccc1Nc1c2ccccc2nc2ccccc12	-4%	1%	14µM*	-1%	?
O=C1c2ccccc2-c2onc3c(NCCO)cc(NC4CCCCC4)c1c23	40µM*[fluorescent]	?	7.9µM*	?	11µM*[quencher]
O=C(Nc1ccc2nc(SCCOc3ccccc3Cl)sc2c1)c1cccs1	9%	7%	12%	10µM*	?
COc1ccc(-c2ccc(/C=N/NC(=O)c3cccnc3)o2)c([N+](=O)[O-])c1	-2%	-2%	2.8µM*	?	-25%
CN(C)c1ccc(NC(=O)c2cnsn2)cc1	-1%	3%	10µM*	-2%	-21%
O=C(O)c1cccc(N/N=C/c2ccc(-c3ccccc3)cc2)c1	-2%	0%	14µM*	-6%	?
C#CCCOC(=O)N1C2=NC(C(=O)OC)=C(C(=O)OC)[C@@H]3N(CC#CC)c4ccccc4[C@]23C[C@H]1C(=O)OC	3%[11.2 µM]	8%[11.2 µM]	-4%[11.5 µM]	0%[11.6 µM]	-5%[11.6 µM]
COc1c(Cl)cc(Cl)cc1CNCCO	0%	1%	5%	-1%	7%
Cc1nc(N)sc1-c1csc(N(C)c2ccc(O)cc2)n1	-4%	-14%	16µM*	?	?
Cc1ccc(S(=O)(=O)/N=C2/C=C(Sc3ncn[nH]3)C(=O)c3ccccc32)cc1	-16%	28µM*	3.5µM*	14µM*	?
COc1ccc(CCNC(=O)c2nn(-c3ccc(C)cc3)c(=O)c3c2c2ccccc2n3C)cc1OC	-2%	3%	1%	2%	-13%
SMILES	TexasRed fluor	TRb SRC2 PPI	Tau ThT inhib	Tau FP inhib	Tau fluor cs
COc1cc(N(C)C)cc(CN(C)CCc2ccc([N+](=O)[O-])cc2)c1O	-16%	?	.	.	.
CCOc1ccccc1CNC(=O)c1ccc2nc(CCc3ccccc3)oc2c1	0%	8%	?	0%	-15%
Cc1cc(C)cc(NC(=O)C2CCCN2S(=O)(=O)c2ccc3c(c2)CCCC(=O)N3)c1 (stereo unspecified)	0%	-1%	0%	-3%	-4%
COc1cc(NC(=O)CC(C)n2nc(C)cc2C)cc(OC)c1 (stereo unspecified)	-2%	-7%	7%	5%	2%
COc1cccc2c1C(=O)c1c(O)c3c(c(O)c1C2=O)C[C@@](O)(C(=O)CO)C[C@@H]3OC1CC(N)C(O)C(C)O1 (stereo partly specified)	32µM*[fluorescent]	20µM*	.	.	.
Cc1ccccc1N=C1NC(=O)/C(=C/c2cccn2C)S1	2%	7%	?	-3%	-29%
COc1cc(/C=C2\SC(=O)N(c3ccc(O)cc3)C2=O)cc(OC)c1OC	-3%	-2%	-14%	-8%	-17%
COc1ccc(OC)c(NC(=O)Nc2ccc(Cl)cc2)c1	-2%	-5%	?	21%	14µM*[quencher]
O=C(Cc1cccs1)Nc1cccc(-c2nc3cc4ccccc4cc3[nH]2)c1	-2%	8%	?	28µM*	14µM*[quencher]
COC(=O)c1ccc2c(c1)SC1=C(CCCC1=O)N2	17%	-24%	13µM*	5%	-6%
COc1ccc(OC)c(NC(=O)CN2C(=O)c3ccccc3Sc3ccc(C(=O)N4CCCC4)cc32)c1	794µM*[quencher]	-20%	-17%	0%	-7%
CC(=O)N1CC2([N+](=O)[O-])CN(C(C)=O)CC([N+](=O)[O-])(C1)C2(C)C	-2%	-17%	4%	-7%	4%
N#CCN1CCN(CC(=O)c2ccc(Br)cc2)CC1	-2%	-10%	.	-8%	-26%
CC(=O)C(C(C)=O)c1c(Cl)c(O)c(O)c2c(C(=O)c3ccccc3)coc12	-2%	4%	16µM*	?	?
CCOC(=O)c1ccc(Nc2c(OCC)c(=O)c2=O)cc1	-3%	-8%	.	-5%	18µM*[quencher]
CC1CCN(S(=O)(=O)c2ccc3c(c2)c(=O)c(C(=O)NCCc2ccccc2)cn3C)CC1	-2%	-12%	-1%	-21%	-19%
CC(=O)c1cccc(NC(=O)Nc2csc3c2CCCC3)c1	-1%	-7%	?	?	11µM*[quencher]
CCN(C(=O)c1c(C)cc(=O)oc1C)c1ccc2c(c1)OCO2	1%	-13%	-4%	-1%	0%
O=Cc1cc(N=Nc2ccccc2Cl)ccc1O	-15%	8%	13µM*	?	?
COc1ccc(NC(=O)c2c(NCc3cccs3)sc3c2CCCCC3)c(OC)c1	3%	3%	25µM*	?	?
CCC(CC)C(=O)Nc1ccc(C(=O)OCc2cc(=O)n3nc(C4CC4)sc3n2)cc1	-1%	3%	0%	7%	-1%
Cc1ccc2[nH]c3c(N4CCc5ccccc5C4)ncnc3c2c1	-1%	4%	?	?	25µM*[quencher]
CCN(CC)S(=O)(=O)c1ccc(C(=O)NCCc2cc3c(OC)ccc(OC)c3[nH]c2=O)cc1	-1%	-6%	-28%	11%	-14%
Nc1[nH]c(=O)[nH]c(=O)c1N=Nc1cccc(Cl)c1	-5%	2%	7%	0%	0%
